Results on 93 compounds are retold here after PubChem BioAssay AID449762 (Southern Research Specialized Biocontainment Screening …, 2010).

Among all 330,000 compounds or so, about 1,900 (0.58%) were called active. About 4% were inconclusive and are not listed. Rule as the data show it: inconclusive = inhibition above about 70% without an active follow-up result; inactive = below that. The list is a sample of the results. Measured potencies and affinities stand elsewhere.

This assay is described as follows: M. tuberculosis growth inhibition, HTS (AID 449762).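 Also: bacterial growth assessed after seven days of incubation.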 Conditions: M. tuberculosis H37Rv growth inhibition, 7H9 media; at 25 µM; hits give high values.
With `COc1cccc(C(=O)c2c[nH]c(C(=O)NCCCN(C)C)c2)c1`, the inhibition was -4.05% (inactive). On to `COCCn1c(CN2CCN(C(=O)c3ccco3)CC2)nc2c1c(=O)n(C)c(=O)n2C`, for which the inhibition was 13% (inactive). Consider `CC(=O)c1ccc(OC(=O)COc2ccccc2)cc1`, for which the inhibition is -5.04% (inactive). Turning to `NS(=O)(=O)c1ccc(NC(=O)CSc2ncnc3ccccc23)cc1`, the inhibition is 0.11% (inactive). For the compound `O=C(CSc1nnc(NC2CCCCC2)s1)Nc1ccc2c(c1)C(=O)c1ccccc1C2=O`, the inhibition was 4.12% (inactive). In the case of `CC(Sc1nnc(NC2CC2)s1)C(=O)Nc1ccc(S(N)(=O)=O)cc1` (stereo not drawn), the inhibition was 8.95% (inactive). `CCN1CCN(c2nc3c(c(=O)[nH]c(=O)n3C)n2CCCc2ccccc2)CC1`: the inhibition was -0.19% (inactive). To `COc1cc(C(C)=O)ccc1OCC(O)CN1CCN(S(=O)(=O)c2ccccc2)CC1` (stereo not drawn) belongs -10.5% (inactive); to `CCOC(=O)c1cc(C)nc(SC)c1C#N`, 6.64% (inactive); to `C#CCSc1nc(C)cc(C(=O)OCC)c1C#N`, 1.67% (inactive). `CCOC(=O)[C@@H]1[C@H]2COc3ccc(Br)cc3[C@@H]2N2C(=O)N(c3ccc(C)cc3)C(=O)[C@@]12C`: the inhibition is -3.24% (inactive). For `CN(Cc1cnn(C)c1)C(=O)CC1C(=O)NCCN1Cc1cccc(Oc2ccccc2)c1` (stereo not drawn), the inhibition is 3.24% (inactive).

As for `Cc1sc2nc(C(C)C)nc(SCC(=O)NC3CC3)c2c1C`, the inhibition is 0.27% (inactive). Regarding `Cc1c(C(=O)CN2CCCC(C)(C)C2)c2ccccc2n1C`, the inhibition is 5.6% (inactive). As to `CCOc1cc(CNCCCN2CCOCC2)ccc1OCC(=O)Nc1cccc2ccccc12`, the inhibition is 6.81% (inactive). As to `COc1cc(CNCCCN2CCOCC2)ccc1OCC(=O)Nc1cccc(C(F)(F)F)c1`, the inhibition is 0.14% (inactive). Next, `Cc1ccc(S(=O)(=O)N2CCOCC2)c(C)c1NS(C)(=O)=O`: -0.81% (inactive). Next, `CCN(C(=O)COc1cc(OC)ccc1C(C)=O)C1CCS(=O)(=O)C1` (stereo not drawn): 0.77% (inactive). As to `CCc1noc(C)c1C(=O)NNC(=O)COc1cc(C)ccc1C`, the inhibition is 0.9% (inactive).

In the case of `Cc1ccc(NC(=O)CCS(=O)(=O)c2cccc3nonc23)cc1`, the inhibition is 13.6% (inactive). Consider `CCc1cccc(NC(=O)CCS(=O)(=O)c2cccc3nonc23)c1`, for which the inhibition was 57.8% (inactive).

On to `O=c1c(C=Nc2ccc(Cl)cc2)c[nH]n1-c1cccc(Cl)n1`, for which the inhibition was 0.34% (inactive).

As for `O=c1c(/C=N/OCc2ccc(Cl)cc2Cl)c[nH]n1-c1cccc(Cl)n1`, the inhibition is 34.5% (inactive).

Consider `Cc1nc2c(C(F)(F)F)cccc2c2c1CCS2`, for which the inhibition is 0.87% (inactive). Next, `Cc1cccc(NC(=O)C2CCCN(S(=O)(=O)c3c(C)nn(C)c3C)C2)c1` (stereo not drawn): -8.6% (inactive); `O=C(Nc1ccccc1)c1ccccc1OS(=O)(=O)c1ccccc1`: 0.76% (inactive); `O=Cc1ccccc1OS(=O)(=O)c1ccccc1`: -6.41% (inactive). In the case of `C/C(=N\NC(=O)CN(c1ccccc1)S(C)(=O)=O)c1ccccc1O`, the inhibition is -3.69% (inactive). Regarding `Cc1cc(OC(C)C(=O)NCC2CCCO2)cc(C)c1Cl` (stereo not drawn), the inhibition is 11.1% (inactive). For the compound `CCn1cnc2sc(C(=O)N3CCN(c4ccc(OC)cc4)CC3)c(C)c2c1=O`, the inhibition is -8.96% (inactive).

Regarding `CCn1cnc2sc(C(=O)O)c(C)c2c1=O`, the inhibition was -6.99% (inactive).

With `Cc1[nH]n(-c2ccc(Br)cc2)c(=O)c1C=Nc1ccc(S(=O)(=O)Nc2nccs2)cc1`, the inhibition was 68.2% (inactive). With `Cc1ccc(-n2[nH]c(C)c(C=Nc3ccc(S(=O)(=O)Nc4nc(C)cc(C)n4)cc3)c2=O)c(C)c1`, the inhibition is -3.23% (inactive). For `C[C@H](CO)N1C[C@H](C)[C@@H](CN(C)C)Oc2c(NS(=O)(=O)c3ccccc3)cccc2C1=O`, the inhibition was 0.58% (inactive). Take `O=C(NC1CC1)C1CCN(C2CCN(C(=O)/C=C/c3cccs3)CC2)CC1`: the inhibition was -5.63% (inactive). For the compound `O=C(CNC(=O)c1cccs1)OCc1ccc(Br)cc1`, the inhibition is -2.09% (inactive). With `O=C(CCC(=O)N(c1ccc(F)cc1)C(C(=O)NC1CCCC1)c1ccncc1)Nc1cccnc1` (stereo not drawn), the inhibition is -10.1% (inactive). Turning to `CC(=O)Nc1ccc(C(=O)CN2C(=O)NC3(CCOc4ccccc43)C2=O)c(F)c1` (stereo not drawn), the inhibition was -3.12% (inactive). On to `CCCNC(=O)CCn1c(=S)oc2ccccc21`, for which the inhibition is 2.75% (inactive). Next, `CCCCOC(=O)CCn1c(=S)oc2ccccc21`: 23.9% (inactive); `Cc1ccc(Cl)cc1-n1c(O)c(C=NCCCN2CCOCC2)c(=O)[nH]c1=O`: -2.44% (inactive). To `COc1ccc(C2=CN(Cc3ccccc3)C(c3ccccc3)CC2=O)cc1` (stereo not drawn) belongs -2.25% (inactive); to `Cc1cc(C)c(NC(=O)c2cc3c(nc4sccn43)s2)c(C)c1`, -18.3% (inactive); to `CCN(C(=O)COC(=O)c1[nH]c(C)c(C(C)=O)c1C)C1CCS(=O)(=O)C1` (stereo not drawn), -10.7% (inactive).

As to `O=C(Nc1ccc(N2CCOCC2)cc1)c1ccc([N+](=O)[O-])cc1`, the inhibition was 1.26% (inactive).

As for `CCn1c2ccccc2c2cc(NC(=O)c3ccc([N+](=O)[O-])cc3)ccc21`, the inhibition is 9.29% (inactive). Next, `CN(C)c1ccc(NC(=O)c2cn(-c3ccccc3)nc2-c2cccs2)cc1`: -2.85% (inactive). Turning to `CCN(CC)CCNC(=O)c1cn(-c2ccccc2)nc1-c1cccs1`, the inhibition was 5.6% (inactive). As to `Cc1oc(-c2cccc(Cl)c2)nc1CSc1nc2c(c(=O)[nH]1)CCC2`, the inhibition was -10.8% (inactive). For the compound `Cn1c(-c2ccccc2)cnc1NCc1cc(Cl)ccc1O`, the inhibition was 10.7% (inactive). For the compound `Cn1c(-c2cccc(Br)c2)cnc1NCc1ccccc1O`, the inhibition is 42.5% (inactive). As to `Cc1cccc(C)c1N/C=C/c1onc(C)c1[N+](=O)[O-]`, the inhibition is -4.35% (inactive). To `Cc1ccc(N/C=C/c2onc(C)c2[N+](=O)[O-])cc1` belongs -2.82% (inactive). For `COc1ccc(NC(=O)c2ccco2)cn1`, the inhibition was -3.96% (inactive). Next, `Cn1ccnc1SCC(=O)Nc1ccc(Cl)cn1`: -1.74% (inactive).

`CCCCn1c(SCc2c(C)noc2C)nc2cc(S(N)(=O)=O)ccc21`: the inhibition was -4.65% (inactive).

Regarding `CCCCn1c(SCc2nc3ccccc3s2)nc2cc(S(N)(=O)=O)ccc21`, the inhibition is 1.21% (inactive).

On to `Cc1ccc(C)c(NC(=O)c2c(Cl)nc3ccccn23)c1`, for which the inhibition is 10.7% (inactive). As for `Cc1ccc(-c2nc(-c3ccncc3)no2)cc1`, the inhibition was -14.2% (inactive). With `O=[N+]([O-])c1ccc(-c2nc(-c3ccncc3)no2)cc1`, the inhibition is 7.86% (inactive). For the compound `O=[N+]([O-])c1cccc(-c2nc(-c3ccncc3)no2)c1`, the inhibition was -2% (inactive). To `Brc1ccc(-c2nc(-c3ccncc3)no2)cc1` belongs 1.44% (inactive); to `CCn1ccc(C(=O)Nc2ccc3c(c2)CCC3)n1`, -10.2% (inactive).

With `COc1ccc(/C=N/n2c(C)nc3ccccc3c2=O)cc1OC`, the inhibition is 7.03% (inactive). For the compound `NC(=O)c1ccc(NC(=S)NCc2ccco2)cc1`, the inhibition is -0.21% (inactive). As for `O=C(NNC(=O)C12CC3CC(CC(C3)C1)C2)c1cnccn1`, the inhibition was -6.86% (inactive).

On to `O=C(NNC(=O)C12CC3CC(CC(C3)C1)C2)c1ccncc1`, for which the inhibition is 2.26% (inactive). `COc1ccc(CCOC(=O)c2ccc(NC(=O)CC#N)cc2)cc1`: the inhibition was -3.16% (inactive). Next, `Cc1c(C(=O)NCCCN2CCCC2=O)oc2c(Cl)cccc12`: -3.89% (inactive); `CC(=O)C1=C(C)Nc2ncnn2C1c1ccc(Br)cc1` (stereo not drawn): 2.48% (inactive); `Cc1nn(CC(=O)Nc2c(C)n(C)n(-c3ccccc3)c2=O)c(C)c1[N+](=O)[O-]`: -2.07% (inactive). On to `COc1ccc(NC(=O)CCC(=O)N(Cc2ccc(OC)c(OC)c2)c2nccs2)c(OC)c1`, for which the inhibition was -1.87% (inactive).

Regarding `O=c1cc(-c2ccccc2)[nH]c2ccccc12`, the inhibition is 3.78% (inactive). On to `O=c1nc(-c2ccccc2)c2ccccc2[nH]1`, for which the inhibition was -8.68% (inactive).

Turning to `Cc1ccc2c(c1)c1c(n2C)C(=O)CCC1`, the inhibition is -12% (inactive). As to `c1cc2c(cc1C1CCCCC1)c1c3n2CCN=C3CCC1`, the inhibition is -6.21% (inactive). In the case of `COc1cccc(OCC(=O)Nc2c3c(nn2-c2ccccc2)CS(=O)(=O)C3)c1`, the inhibition is 4.27% (inactive). Next, `Cc1ccc(/C=N/NC(=O)Cc2cccn2C)s1`: 4.27% (inactive). As to `COC(=O)C1=C(C)Nc2c(c(=O)n(C)c(=O)n2C)C1c1cccs1` (stereo not drawn), the inhibition was -11.8% (inactive). To `Cc1noc(C)c1C(=O)OCC(=O)Nc1cc(Cl)ccc1Oc1ccccc1` belongs 2.51% (inactive). Turning to `Cc1ccc(N(CC(=O)Nc2cccc(Cl)c2C)S(C)(=O)=O)cc1`, the inhibition is 7.2% (inactive). As for `O=C(Cc1cccc(NC(=O)C2CCCN(C(=O)C3CCC3)C2)c1)Nc1cccc(C(=O)N2CCCC2)c1` (stereo not drawn), the inhibition is -9.14% (inactive). For `Cc1cccc(C(=O)N2N=C(c3ccc(NS(C)(=O)=O)cc3)CC2c2cccs2)c1` (stereo not drawn), the inhibition is 2.79% (inactive). As to `CS(=O)(=O)Nc1ccc(C2=NN(C(=O)c3ccccc3)C(c3cccs3)C2)cc1` (stereo not drawn), the inhibition was 26.9% (inactive).

For the compound `O=C(O)C(O)C(O)C(O)C(O)C(=O)O` (stereo not drawn) (tested in a mixture with another compound), the inhibition was 3.48% (inactive).

As for `CCN(C[C@H]1N[C@@](Cc2ccccc2)(C(=O)OC)[C@H]2C(=O)N(C)C(=O)[C@@H]12)C(=O)Nc1ccc(F)cc1`, the inhibition was 4.09% (inactive). For `CN(C)c1ccc(/C=C/C(=O)c2ccccc2)cc1[N+](=O)[O-]`, the inhibition is 16.9% (inactive). For `COc1ccc(Oc2ccc(/C=C/C(=O)c3ccc(O)cc3)cc2[N+](=O)[O-])cc1`, the inhibition is 8.6% (inactive).

In the case of `COC(=O)c1cccc2c1NC(=O)C2=O`, the inhibition was 3.61% (inactive). Regarding `O=C(NCc1ccccc1Cl)c1cccc(OC2CCN(C(=O)C3CC3)CC2)c1`, the inhibition was 5.75% (inactive).

For the compound `COc1ccccc1C1CC(c2ccc(F)cc2)Nc2ncnn21` (stereo not drawn), the inhibition was -11.3% (inactive). Consider `COc1ccccc1C1CC(c2ccc(C)cc2)Nc2ncnn21` (stereo not drawn), for which the inhibition was -9.91% (inactive). To `COC(=O)CN(c1ccc(C)cc1)S(=O)(=O)c1ccc(F)cc1` belongs 14.1% (inactive).
